# Data published in paper PMC5540273 (PLoS ONE, 2017).
# Read-outs that look alike come from different tables or passages of the source.
# What was measured:
# Settings in all cases: n = 1
# IRAK4 = test system: IRAK4
# ITK = test system: ITK
# [1] = test system: JAK1(JH1domain-catalytic)
# [2] = test system: JAK1(JH2domain-pseudokinase)
# [3] = test system: JAK2(JH1domain-catalytic)
# [4] = test system: JAK3(JH1domain-catalytic)
# JNK1 = test system: T1, JNK1
# T1 construct: gene MAPK8
# JNK2 = test system: T2, JNK2
# T2 construct: gene MAPK9
# JNK3 = test system: T3, JNK3
# T3 construct: gene MAPK10
# KIT-autoinhibited = test system: KIT-autoinhibited
# KIT = test system: KIT
# LATS1 = test system: LATS1
# LATS2 = test system: LATS2
# LCK = test system: LCK
# LIMK1 = test system: LIMK1
# LIMK2 = test system: LIMK2
# LKB1 = test system: T4, LKB1
# T4 construct: gene STK11
# LOK = test system: T5, LOK
# T5 construct: gene STK10
# LRRK2 = test system: LRRK2
# LTK = test system: LTK
# [5] = concentration: 1 μM, replicates: in singlicate
# 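Further: KINOMEscan kinase panel screen.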
compound,measurement,setting,value
Cn1ccc2ncnc(Oc3ccc(Nc4nc5ccccc5[nH]4)cc3)c21,%Inh,IRAK4; [5],0%
same,%Inh,ITK; [5],3%
same,%Inh,[1]; [5],8%
same,%Inh,[2]; [5],0%
same,%Inh,[3]; [5],0%
same,%Inh,[4]; [5],0%
same,%Inh,JNK1; [5],0%
same,%Inh,JNK2; [5],0%
same,%Inh,JNK3; [5],0%
same,%Inh,KIT-autoinhibited; [5],0%
same,%Inh,KIT; [5],77%
same,%Inh,LATS1; [5],0%
same,%Inh,LATS2; [5],0%
same,%Inh,LCK; [5],0%
same,%Inh,LIMK1; [5],0%
same,%Inh,LIMK2; [5],0%
same,%Inh,LKB1; [5],3%
same,%Inh,LOK; [5],93.7%
same,%Inh,LRRK2; [5],0%
same,%Inh,LTK; [5],0%
Cc1ccc(NC(=O)Nc2cccc(C(F)(F)F)c2)cc1 [GSK955403],%Inh,IRAK4; 1 µM,0%
same,%Inh,ITK; 1 µM,12%
same,%Inh,[1]; 1 µM,0%
same,%Inh,[2]; 1 µM,12%
same,%Inh,[3]; 1 µM,0%
same,%Inh,[4]; 1 µM,0%
same,%Inh,JNK1; 1 µM,58%
same,%Inh,JNK2; 1 µM,26%
same,%Inh,JNK3; 1 µM,46%
same,%Inh,KIT-autoinhibited; 1 µM,3%
same,%Inh,KIT; 1 µM,91.4%
same,%Inh,LATS1; 1 µM,0%
same,%Inh,LATS2; 1 µM,20%
same,%Inh,LCK; 1 µM,6%
same,%Inh,LIMK1; 1 µM,0%
same,%Inh,LIMK2; 1 µM,10%
same,%Inh,LKB1; 1 µM,16%
same,%Inh,LOK; 1 µM,0%
same,%Inh,LRRK2; 1 µM,0%
same,%Inh,LTK; 1 µM,0%
O=C(Nc1n[nH]c2nc(-c3nccs3)c(Br)cc12)C1CCCC1 [SB-742609],%Inh,IRAK4; [5],39%
same,%Inh,ITK; [5],24%
same,%Inh,[1]; [5],16%
same,%Inh,[2]; [5],0%
same,%Inh,[3]; [5],23%
same,%Inh,[4]; [5],0%
same,%Inh,JNK1; [5],38%
same,%Inh,JNK2; [5],27%
same,%Inh,JNK3; [5],17%
same,%Inh,KIT-autoinhibited; [5],16%
same,%Inh,KIT; [5],7%
same,%Inh,LATS1; [5],9%
same,%Inh,LATS2; [5],0%
same,%Inh,LCK; [5],9%
same,%Inh,LIMK1; [5],19%
same,%Inh,LIMK2; [5],0%
same,%Inh,LKB1; [5],0%
same,%Inh,LOK; [5],0%
same,%Inh,LRRK2; [5],35%
same,%Inh,LTK; [5],0%
CCn1c(-c2cccnc2O)nc2cnccc21 [SB-736715],%Inh,IRAK4; [5],0%
same,%Inh,ITK; [5],26%
same,%Inh,[1]; [5],0%
same,%Inh,[2]; [5],0%
same,%Inh,[3]; [5],0%
same,%Inh,[4]; [5],0%
same,%Inh,JNK1; [5],0%
same,%Inh,JNK2; [5],10%
same,%Inh,JNK3; [5],1%
same,%Inh,KIT-autoinhibited; [5],18%
same,%Inh,KIT; [5],0%
same,%Inh,LATS1; [5],0%
same,%Inh,LATS2; [5],0%
same,%Inh,LCK; [5],0%
same,%Inh,LIMK1; [5],0%
same,%Inh,LIMK2; [5],0%
same,%Inh,LKB1; [5],27%
same,%Inh,LOK; [5],0%
same,%Inh,LRRK2; [5],0%
same,%Inh,LTK; [5],0%
Cc1nnc(-c2ccc3occ(-c4ccc(S(C)=O)cc4)c3c2)[nH]1 (stereo not shown),%Inh,IRAK4; [5],0%
same,%Inh,ITK; [5],13%
same,%Inh,[1]; [5],3%
same,%Inh,[2]; [5],90.4%
same,%Inh,[3]; [5],11%
same,%Inh,[4]; [5],22%
same,%Inh,JNK1; [5],3%
same,%Inh,JNK2; [5],26%
same,%Inh,JNK3; [5],45%
same,%Inh,KIT-autoinhibited; [5],11%
same,%Inh,KIT; [5],20%
same,%Inh,LATS1; [5],19%
same,%Inh,LATS2; [5],0%
same,%Inh,LCK; [5],46%
same,%Inh,LIMK1; [5],0%
same,%Inh,LIMK2; [5],0%
same,%Inh,LKB1; [5],23%
same,%Inh,LOK; [5],98.7%
same,%Inh,LRRK2; [5],0%
same,%Inh,LTK; [5],0%
COc1ccccc1CNC(=O)c1cc(C(=O)c2ccccc2C)c[nH]1 [GSK364507],%Inh,IRAK4; [5],23%
same,%Inh,ITK; [5],16%
same,%Inh,[1]; [5],19%
same,%Inh,[2]; [5],0%
same,%Inh,[3]; [5],0%
same,%Inh,[4]; [5],0%
same,%Inh,JNK1; [5],45%
same,%Inh,JNK2; [5],9%
same,%Inh,JNK3; [5],16%
same,%Inh,KIT-autoinhibited; [5],0%
same,%Inh,KIT; [5],41%
same,%Inh,LATS1; [5],0%
same,%Inh,LATS2; [5],0%
same,%Inh,LCK; [5],12%
same,%Inh,LIMK1; [5],8%
same,%Inh,LIMK2; [5],5%
same,%Inh,LKB1; [5],0%
same,%Inh,LOK; [5],0%
same,%Inh,LRRK2; [5],0%
same,%Inh,LTK; [5],0%
CN1C(=O)C(Nc2ccc(Cl)c(C(=O)O)c2)=C(c2ccc(Cl)cc2)C1=O [SB-404290],%Inh,IRAK4; [5],0%
same,%Inh,ITK; [5],4%
same,%Inh,[1]; [5],0%
same,%Inh,[2]; [5],17%
same,%Inh,[3]; [5],8%
same,%Inh,[4]; [5],0%
same,%Inh,JNK1; [5],26%
same,%Inh,JNK2; [5],2%
same,%Inh,JNK3; [5],7%
same,%Inh,KIT-autoinhibited; [5],0%
same,%Inh,KIT; [5],1%
same,%Inh,LATS1; [5],15%
same,%Inh,LATS2; [5],15%
same,%Inh,LCK; [5],23%
same,%Inh,LIMK1; [5],7%
same,%Inh,LIMK2; [5],0%
same,%Inh,LKB1; [5],18%
same,%Inh,LOK; [5],4%
same,%Inh,LRRK2; [5],0%
same,%Inh,LTK; [5],9%
Cl.Oc1ccc(-c2nc(-c3ccccc3)[nH]c2-c2ccncc2)cc1 [SB-428218],%Inh,IRAK4; [5],18%
same,%Inh,ITK; [5],10%
same,%Inh,[1]; [5],4%
same,%Inh,[2]; [5],36%
same,%Inh,[3]; [5],0%
same,%Inh,[4]; [5],0%
same,%Inh,JNK1; [5],2%
same,%Inh,JNK2; [5],0%
same,%Inh,JNK3; [5],0%
same,%Inh,KIT-autoinhibited; [5],18%
same,%Inh,KIT; [5],26%
same,%Inh,LATS1; [5],0%
same,%Inh,LATS2; [5],48%
same,%Inh,LCK; [5],20%
same,%Inh,LIMK1; [5],0%
same,%Inh,LIMK2; [5],0%
same,%Inh,LKB1; [5],8%
same,%Inh,LOK; [5],0%
same,%Inh,LRRK2; [5],0%
same,%Inh,LTK; [5],0%
Cn1ccc2ncnc(Oc3cccc(C(=O)Nc4ccccc4)c3)c21,%Inh,IRAK4; [5],8%
same,%Inh,ITK; [5],0%
same,%Inh,[1]; [5],7%
same,%Inh,[2]; [5],27%
same,%Inh,[3]; [5],12%
same,%Inh,[4]; [5],0%
same,%Inh,JNK1; [5],16%
same,%Inh,JNK2; [5],0%
same,%Inh,JNK3; [5],0%
same,%Inh,KIT-autoinhibited; [5],0%
same,%Inh,KIT; [5],35%
same,%Inh,LATS1; [5],0%
same,%Inh,LATS2; [5],6%
same,%Inh,LCK; [5],7%
same,%Inh,LIMK1; [5],100%
same,%Inh,LIMK2; [5],0%
same,%Inh,LKB1; [5],25%
same,%Inh,LOK; [5],0%
same,%Inh,LRRK2; [5],0%
same,%Inh,LTK; [5],2%
Cl.c1ccc(-c2n[nH]cc2-c2ccnc(-c3ccc(CN4CCOCC4)cc3)c2)nc1 [GW776245],%Inh,IRAK4; [5],0%
same,%Inh,ITK; [5],0%
same,%Inh,[1]; [5],0%
same,%Inh,[2]; [5],2%
same,%Inh,[3]; [5],0%
same,%Inh,[4]; [5],0%
same,%Inh,JNK1; [5],31%
same,%Inh,JNK2; [5],17%
same,%Inh,JNK3; [5],20%
same,%Inh,KIT-autoinhibited; [5],0%
same,%Inh,KIT; [5],8%
same,%Inh,LATS1; [5],3%
same,%Inh,LATS2; [5],0%
same,%Inh,LCK; [5],0%
same,%Inh,LIMK1; [5],5%
same,%Inh,LIMK2; [5],19%
same,%Inh,LKB1; [5],18%
same,%Inh,LOK; [5],0%
same,%Inh,LRRK2; [5],0%
same,%Inh,LTK; [5],28%
Cc1csc(-c2nc(Nc3ccncc3)c3ccccc3n2)n1 [GW869640],%Inh,IRAK4; [5],0%
same,%Inh,ITK; [5],11%
same,%Inh,[1]; [5],0%
same,%Inh,[2]; [5],74%
same,%Inh,[3]; [5],53%
same,%Inh,[4]; [5],9%
same,%Inh,JNK1; [5],54%
same,%Inh,JNK2; [5],16%
same,%Inh,JNK3; [5],15%
same,%Inh,KIT-autoinhibited; [5],24%
same,%Inh,KIT; [5],12%
same,%Inh,LATS1; [5],19%
same,%Inh,LATS2; [5],20%
same,%Inh,LCK; [5],2%
same,%Inh,LIMK1; [5],15%
same,%Inh,LIMK2; [5],2%
same,%Inh,LKB1; [5],43%
same,%Inh,LOK; [5],40%
same,%Inh,LRRK2; [5],31%
same,%Inh,LTK; [5],18%
Cc1cccc(-c2nc(Nc3cccc(C(N)=O)c3)c3ccccc3n2)n1 [GW876019],%Inh,IRAK4; [5],4%
same,%Inh,ITK; [5],8%
same,%Inh,[1]; [5],0%
same,%Inh,[2]; [5],78%
same,%Inh,[3]; [5],12%
same,%Inh,[4]; [5],15%
same,%Inh,JNK1; [5],0%
same,%Inh,JNK2; [5],0%
same,%Inh,JNK3; [5],0%
same,%Inh,KIT-autoinhibited; [5],10%
same,%Inh,KIT; [5],0%
same,%Inh,LATS1; [5],8%
same,%Inh,LATS2; [5],0%
same,%Inh,LCK; [5],20%
same,%Inh,LIMK1; [5],0%
same,%Inh,LIMK2; [5],9%
same,%Inh,LKB1; [5],0%
same,%Inh,LOK; [5],21%
same,%Inh,LRRK2; [5],73%
same,%Inh,LTK; [5],40%
Cn1cncc1-c1ccc2ncnc(Nc3ccc(OCc4ccccc4)cc3)c2c1 [GW320571],%Inh,IRAK4; [5],2%
same,%Inh,ITK; [5],14%
same,%Inh,[1]; [5],18%
same,%Inh,[2]; [5],22%
same,%Inh,[3]; [5],0%
same,%Inh,[4]; [5],0%
same,%Inh,JNK1; [5],18%
same,%Inh,JNK2; [5],6%
same,%Inh,JNK3; [5],4%
same,%Inh,KIT-autoinhibited; [5],0%
same,%Inh,KIT; [5],28%
same,%Inh,LATS1; [5],0%
same,%Inh,LATS2; [5],0%
same,%Inh,LCK; [5],13%
same,%Inh,LIMK1; [5],18%
same,%Inh,LIMK2; [5],11%
same,%Inh,LKB1; [5],0%
same,%Inh,LOK; [5],2%
same,%Inh,LRRK2; [5],21%
same,%Inh,LTK; [5],11%
COc1ccc(Nc2nccc(-c3cccc(NC(=O)c4cc5cc(F)ccc5[nH]4)c3)n2)cc1 [GSK1229782],%Inh,IRAK4; [5],3%
same,%Inh,ITK; [5],23%
same,%Inh,[1]; [5],34%
same,%Inh,[2]; [5],0%
same,%Inh,[3]; [5],10%
same,%Inh,[4]; [5],0%
same,%Inh,JNK1; [5],28%
same,%Inh,JNK2; [5],34%
same,%Inh,JNK3; [5],15%
same,%Inh,KIT-autoinhibited; [5],0%
same,%Inh,KIT; [5],57%
same,%Inh,LATS1; [5],5%
same,%Inh,LATS2; [5],6%
same,%Inh,LCK; [5],46%
same,%Inh,LIMK1; [5],0%
same,%Inh,LIMK2; [5],12%
same,%Inh,LKB1; [5],12%
same,%Inh,LOK; [5],0%
same,%Inh,LRRK2; [5],42%
same,%Inh,LTK; [5],19%
